The campaign covered roughly 5,500 compounds. About 2,000 (36%) were called active. Inconclusive results (about 18%) are left out. Rule as the data show it: active = normalized growth mostly below about 0.91 (no sharp cut-off); inconclusive = no clear call, values can overlap the other calls; inactive = mostly above about 0.92. The list shows a part of the results.
Assay: chemical genetic growth profiling, strain panel (AID 1159580);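 also: tested at 20 µM; growth read once vehicle control cultures reached saturation at 30 °C; 1 = growth at the plate median or of vehicle wells; lower values mean less growth of the strain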
Conditions: growth OD

Measured: normalized growth

C=C1C(C)C2C(Cc3ccccc3)NC(=O)C23OC(=O)/C=C/C(O)CCCC(C)C/C=C/C3C1O (stereo unspecified)
inactive: S. cerevisiae deletion strains, locus YAL013W, strain DEP1, stronger effect = lower value 1.01 | S. cerevisiae deletion strains, locus YBR021W, strain FUR4, stronger effect = lower value 1.01 | S. cerevisiae deletion strains, locus YBR229C, strain ROT2, stronger effect = lower value 1 | S. cerevisiae deletion strains, locus YCL029C, strain bik1, stronger effect = lower value 0.997 | S. cerevisiae deletion strains, locus YDL035C, strain GPR1, stronger effect = lower value 1.02 | S. cerevisiae deletion strains, locus YDL074C, strain BRE1, stronger effect = lower value 1.04 | S. cerevisiae deletion strains, locus YDL101C, strain DUN1, stronger effect = lower value 1.01 | S. cerevisiae deletion strains, locus YDL134C, strain PPH21, stronger effect = lower value 1.01 | S. cerevisiae deletion strains, locus YDL185W, strain tfp1, stronger effect = lower value 1 | S. cerevisiae deletion strains, locus YDL192W, strain arf1, stronger effect = lower value 1 | S. cerevisiae deletion strains, locus YDR101C, strain arx1, stronger effect = lower value 0.995 | S. cerevisiae deletion strains, locus YDR150W, strain NUM1, stronger effect = lower value 1.01 | S. cerevisiae deletion strains, locus YDR162C, strain NBP2, stronger effect = lower value 0.998 | S. cerevisiae deletion strains, locus YDR318W, strain mcm21, stronger effect = lower value 1 | S. cerevisiae deletion strains, locus YDR388W, stronger effect = lower value 1 | S. cerevisiae deletion strains, locus YDR502C, strain sam2, stronger effect = lower value 0.996 | S. cerevisiae deletion strains, locus YEL061C, strain CIN8, stronger effect = lower value 1 | S. cerevisiae deletion strains, locus YER110C, stronger effect = lower value 0.997 | S. cerevisiae deletion strains, locus YER155C, strain BEM2, stronger effect = lower value 0.993 | S. cerevisiae deletion strains, locus YER167W, strain BCK2, stronger effect = lower value 1.01 | S. cerevisiae deletion strains, locus YGL078C, strain dbp3, stronger effect = lower value 1 | S. cerevisiae deletion strains, locus YGL086W, strain mad1, stronger effect = lower value 0.988 | S. cerevisiae deletion strains, locus YGL248W, strain PDE1, stronger effect = lower value 0.997 | S. cerevisiae deletion strains, locus YGR078C, strain PAC10, stronger effect = lower value 1.02 | S. cerevisiae deletion strains, locus YGR135W, strain pre9, stronger effect = lower value 0.999 | S. cerevisiae deletion strains, locus YGR229C, strain SMI1, stronger effect = lower value 1.03 | S. cerevisiae deletion strains, locus YGR252W, strain gcn5, stronger effect = lower value 1 | S. cerevisiae deletion strains, locus YHR030C, strain SLT2, stronger effect = lower value 1 | S. cerevisiae deletion strains, locus YHR079C, strain IRE1 (second series), stronger effect = lower value 0.987 | S. cerevisiae deletion strains, locus YHR094C, strain hxt1, stronger effect = lower value 1.01 | S. cerevisiae deletion strains, locus YHR129C, strain ARP1, stronger effect = lower value 0.998 | S. cerevisiae deletion strains, locus YHR200W, strain rpn10, stronger effect = lower value 1 | S. cerevisiae deletion strains, locus YIL066C, strain RNR3, stronger effect = lower value 1.02 | S. cerevisiae deletion strains, locus YIL073C, strain SPO22, stronger effect = lower value 1.06 | S. cerevisiae deletion strains, locus YIL125W, strain kgd1, stronger effect = lower value 0.984 | S. cerevisiae deletion strains, locus YIR030C, strain dcg1, stronger effect = lower value 0.998 | S. cerevisiae deletion strains, locus YJL095W, strain BCK1, stronger effect = lower value 1 | S. cerevisiae deletion strains, locus YJL134W, strain LCB3, stronger effect = lower value 1 | S. cerevisiae deletion strains, locus YJL168C, strain set2, stronger effect = lower value 0.998 | S. cerevisiae deletion strains, locus YJL187C, strain SWE1 (second series), stronger effect = lower value 1.01 | S. cerevisiae deletion strains, locus YJR043C, strain POL32, stronger effect = lower value 1.01 | S. cerevisiae deletion strains, locus YJR075W, strain HOC1, stronger effect = lower value 0.996 | S. cerevisiae deletion strains, locus YKL009W, strain mrt4, stronger effect = lower value 1.01 | S. cerevisiae deletion strains, locus YKL068W, stronger effect = lower value 1 | S. cerevisiae deletion strains, locus YKL085W, strain MDH1 (second series), stronger effect = lower value 0.999 | S. cerevisiae deletion strains, locus YKL085W, strain MDH1, stronger effect = lower value 0.999 | S. cerevisiae deletion strains, locus YKL190W, strain CNB1, stronger effect = lower value 1.01 | S. cerevisiae deletion strains, locus YKR001C, strain vps1, stronger effect = lower value 0.994 | S. cerevisiae deletion strains, locus YLR039C, strain RIC1, stronger effect = lower value 1.01 | S. cerevisiae deletion strains, locus YLR058C, strain SHM2, stronger effect = lower value 1 | S. cerevisiae deletion strains, locus YLR102C, strain apc9, stronger effect = lower value 1.01 | S. cerevisiae deletion strains, locus YLR262C, strain YPT6, stronger effect = lower value 1.02 | S. cerevisiae deletion strains, locus YLR268W, strain sec22, stronger effect = lower value 1 | S. cerevisiae deletion strains, locus YLR330W, strain CHS5, stronger effect = lower value 1.01 | S. cerevisiae deletion strains, locus YLR342W, strain FKS1 (second series), stronger effect = lower value 1.02 | S. cerevisiae deletion strains, locus YLR371W, strain rom2, stronger effect = lower value 1.01 | S. cerevisiae deletion strains, locus YLR418C, strain cdc73, stronger effect = lower value 0.995 | S. cerevisiae deletion strains, locus YML016C, strain PPZ1, stronger effect = lower value 1 | S. cerevisiae deletion strains, locus YML032C, strain rad52, stronger effect = lower value 1 | S. cerevisiae deletion strains, locus YML124C, strain tub3, stronger effect = lower value 0.997 | S. cerevisiae deletion strains, locus YMR078C, strain ctf18, stronger effect = lower value 0.992 | S. cerevisiae deletion strains, locus YMR223W, strain ubp8, stronger effect = lower value 1 | S. cerevisiae deletion strains, locus YMR263W, strain SAP30, stronger effect = lower value 1.01 | S. cerevisiae deletion strains, locus YMR307W, strain GAS1, stronger effect = lower value 1.02 | S. cerevisiae deletion strains, locus YNL067W, strain RPL9B, stronger effect = lower value 1.01 | S. cerevisiae deletion strains, locus YNL128W, strain TEP1, stronger effect = lower value 1.01 | S. cerevisiae deletion strains, locus YNL153C, strain GIM3, stronger effect = lower value 1.02 | S. cerevisiae deletion strains, locus YNL233W, strain BNI4, stronger effect = lower value 0.994 | S. cerevisiae deletion strains, locus YNL250W, strain rad50, stronger effect = lower value 1 | S. cerevisiae deletion strains, locus YNL271C, strain bni1, stronger effect = lower value 0.998 | S. cerevisiae deletion strains, locus YNL298W, strain CLA4, stronger effect = lower value 0.995 | S. cerevisiae deletion strains, locus YNL307C, strain MCK1, stronger effect = lower value 1.01 | S. cerevisiae deletion strains, locus YNL322C, strain KRE1, stronger effect = lower value 1.01 | S. cerevisiae deletion strains, locus YNR052C, strain pop2, stronger effect = lower value 1.01 | S. cerevisiae deletion strains, locus YOL006C, strain TOP1, stronger effect = lower value 1.03 | S. cerevisiae deletion strains, locus YOL012C, strain htz1 0.948 | S. cerevisiae deletion strains, locus YOL147C, strain pex11, stronger effect = lower value 0.997 | S. cerevisiae deletion strains, locus YOR061W, strain CKA2, stronger effect = lower value 1 | S. cerevisiae deletion strains, locus YOR069W, strain VPS5, stronger effect = lower value 1 | S. cerevisiae deletion strains, locus YOR136W, strain idh2, stronger effect = lower value 0.999 | S. cerevisiae deletion strains, locus YOR144C, strain elg1, stronger effect = lower value 1 | S. cerevisiae deletion strains, locus YOR184W, strain ser1, stronger effect = lower value 1.03 | S. cerevisiae deletion strains, locus YOR316C, strain cot1, stronger effect = lower value 1 | S. cerevisiae deletion strains, locus YPL055C, strain LGE1, stronger effect = lower value 1.03 | S. cerevisiae deletion strains, locus YPL241C, strain CIN2, stronger effect = lower value 1.01 | S. cerevisiae deletion strains, locus YPR119W, strain clb2, stronger effect = lower value 0.999 | S. cerevisiae deletion strains, locus YPR141C, strain kar3, stronger effect = lower value 1 | S. cerevisiae deletion strains, locus YPR163C, strain tif3, stronger effect = lower value 1 | S. cerevisiae deletion strains, locus YPR167C, strain met16, stronger effect = lower value 0.999 | S. cerevisiae deletion strains, strain wtn01, stronger effect = lower value 0.995 | S. cerevisiae strains, strain wild type, stronger effect = lower value 1.01

Source: PubChem BioAssay AID1159580 (chemical genetic matrix, 2015)
